Test results: PubChem BioAssay AID1851 (National Center for Advancing Translational Sciences (NCATS), 2009)
Screen size: about 16,000 compounds; about 5,100 (32%) were called active. Another 25% or so got no clear call; they are omitted. This is one part of the list. Values without a mark were called inactive. Calls follow the shape of the dose curve; as a rule, active = well fitted curve in the direction sought with a large enough effect; inconclusive = small, poorly fitted or top-dose-only effect, or effect the other way; inactive = no such curve, though single readings can be large or run the other way.

These compounds were tested against Cytochrome P450 3A4 (Homo sapiens) (UniProt P08684) (assay: Cytochrome panel assay with activity outcomes). Conditions: recombinant CYP, pro-luciferin dealkylation, luminescence, p450-cyp3a4; series mostly up to 57.1 µM.
Chain of Cytochrome P450 3A4 (Homo sapiens) (P08684 whole entry, looked up): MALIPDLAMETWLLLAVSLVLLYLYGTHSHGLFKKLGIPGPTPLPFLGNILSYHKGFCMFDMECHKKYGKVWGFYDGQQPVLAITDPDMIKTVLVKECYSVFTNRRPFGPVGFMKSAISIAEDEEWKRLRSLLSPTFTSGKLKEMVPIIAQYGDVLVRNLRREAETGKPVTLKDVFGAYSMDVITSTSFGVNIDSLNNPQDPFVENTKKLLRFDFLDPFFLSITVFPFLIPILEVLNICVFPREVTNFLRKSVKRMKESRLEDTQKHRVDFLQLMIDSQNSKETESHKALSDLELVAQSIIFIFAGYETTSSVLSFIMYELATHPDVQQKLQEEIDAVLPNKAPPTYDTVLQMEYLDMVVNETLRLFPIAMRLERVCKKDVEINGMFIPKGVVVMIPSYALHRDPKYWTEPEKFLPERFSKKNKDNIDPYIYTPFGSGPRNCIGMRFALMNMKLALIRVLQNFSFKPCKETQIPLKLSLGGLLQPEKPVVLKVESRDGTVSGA
% is scaled to controls: 0 for no effect and ±100 for the full control effect.

With `Cc1ccc(NC(=O)CN2C(=O)N/C(=C/c3ccc(C)o3)C2=O)cc1` as the compound, how does the activity, negative = inhibition read?
Its activity, negative = inhibition is 7.39% [at 2.29 µM].

`COc1ccc(/C=C(/C#N)C(=O)Nc2cc(C)ccc2C)cc1C(=O)O` was tested. Which AC50 did it give?
The AC50 was “inactive”.

How did the AC50 turn out when `COc1cc(NC(=O)c2c(F)cccc2F)nc(OC)n1` was run?
The AC50 was “inactive”.

With `c1ccc(Cc2nnc(Sc3ccccc3)c3ccccc23)cc1` as the compound, how does the AC50 read?
The AC50 was 12.6 µM (active).

With `Cc1cc(NS(=O)(=O)c2ccc(NC(=O)CN3C(=O)c4ccccc4C3=O)cc2)nc(C)n1` as the compound, how does the AC50 read?
The AC50 was “inactive”.

With `Fc1ccc(N2CCN(c3ccc4c(C(F)(F)F)cc(C(F)(F)F)nc4n3)CC2)cc1` as the compound, how does the AC50 read?
The AC50 was 10 µM (active).

How did the AC50 turn out when `Cc1cccc(C(=O)NC(=S)N2CCN(C)CC2)c1` was run?
The AC50 was “inactive”.

For `Cc1noc(C)c1-c1nc(Nc2ccc(F)cc2)c2ccccc2n1`, which AC50 is on record?
The AC50 was “inactive”.

Which AC50 does the source give for `Cc1c(N(C)CS(=O)(=O)O)c(=O)n(-c2ccccc2)n1C` here?
Its AC50 is “inactive”.

For `COc1cc(CNCCN2CCOCC2)ccc1OCc1ccccc1Cl`, which AC50 is on record?
Its AC50 is 15.8 µM (active).

How did the AC50 turn out when `CCc1ccc(N2C(=O)c3ccc4c5c(ccc(c35)C2=O)CC4)cc1` was run?
Its AC50 is “inactive”.

For `O=S(=O)(c1ccc(F)cc1)n1ccc(-c2cnc(-c3ccccc3)s2)n1`, which AC50 is on record?
The AC50 was 11.2 µM (active).

For `Cc1ccc(C(=O)NN2CCOCC2)cc1`, which AC50 is on record?
The AC50 was “inactive”.

With `CC(Oc1ccccc1)C(=O)Nc1nc2c(s1)C(=O)CC(C)(C)C2` (configuration not stated) as the compound, how does the AC50 read?
Its AC50 is “inactive”.

Which AC50 does the source give for `CC1=C(C(=O)N2CCCCCC2)C2(CCC(C)CC2)OC1=O` (configuration not stated) here?
Its AC50 is 11.2 µM (active).

`COc1ccc(N2CC(C(=O)OCC(=O)c3cccc(OC)c3)CC2=O)cc1` (configuration not stated) was tested. Which AC50 did it give?
Its AC50 is 14.1 µM (active).

How did the AC50 turn out when `CC1(C)OC(C(N)=O)C(C(N)=O)O1` (configuration not stated) was run?
The AC50 was “inactive”.

With `Oc1c(CN2CCCCC2)cc(Br)c2cccnc12` as the compound, how does the AC50 read?
Its AC50 is “inactive”.

With `O=C(Nc1nc2ccccc2n1Cc1ccccc1)c1ccc(COc2ccccc2[N+](=O)[O-])o1` as the compound, how does the AC50 read?
The AC50 was 4.47 µM (active).

With `CCS(=O)(=O)Nc1ccc(C2=NN(C(=O)c3ccco3)C(c3ccc(C)cc3)C2)cc1` (configuration not stated) as the compound, how does the AC50 read?
The AC50 was 3.98 µM (active).

`O=Nc1ccc(NOC(=O)c2ccc(Br)cc2)cc1` was tested. Which AC50 did it give?
Its AC50 is “inactive”.

`CCCCOc1cc(C(=O)NCCN(CC)CC)c2ccccc2n1` was tested. Which activity, negative = inhibition did it give?
The activity, negative = inhibition was -21.5% [at 25.6 µM].

How did the AC50 turn out when `Cc1cc(Oc2ccccc2)nc(-c2ccccc2)n1` was run?
The AC50 was “inactive”.

Which AC50 does the source give for `c1ccc(-n2ncc3c2ncn2cnnc32)cc1` here?
The AC50 was “inactive”.

With `COc1ccc([N+](=O)[O-])cc1NC(=S)NC(NC(=O)Cc1ccc(OC)c(OC)c1)C(Cl)(Cl)Cl` (configuration not stated) as the compound, how does the AC50 read?
Its AC50 is 1.58 µM (active).

With `CCOC(=O)c1c(NC(=O)c2c(Br)cnn2C)c(C#N)nn1-c1ccccc1` as the compound, how does the AC50 read?
The AC50 was “inactive”.

How did the AC50 turn out when `O=C(Nc1ccc(-c2csc(-c3ccccc3)n2)cc1)c1ccccc1Cl` was run?
The AC50 was “inactive”.

For `O=C(CNS(=O)(=O)c1ccc(Br)s1)N1CCC(N2CCCCC2)CC1`, which AC50 is on record?
Its AC50 is “inactive”.

For `Cc1cccc(C)c1-n1c(SCC(=O)NCc2ccco2)nc2ccccc2c1=O`, which AC50 is on record?
Its AC50 is 3.98 µM (active).

With `CC(C)[C@H](Sc1nc(N)nc2nc[nH]c12)C(=O)O` as the compound, how does the activity, negative = inhibition read?
The activity, negative = inhibition was -2.83% [at 11.4 µM].

Which AC50 does the source give for `CCCN(CCC)CCNC(=O)C1CCCN(S(=O)(=O)c2ccc3c(c2)oc(=O)n3C)C1` (configuration not stated) here?
The AC50 was “inactive”.

For `Cc1c(NC(=O)/C=C/C(=O)O)cccc1[N+](=O)[O-]`, which AC50 is on record?
The AC50 was “inactive”.

For `COCC(=O)Nc1c(I)c(C(=O)NC[C@@H](O)CO)c(I)c(C(=O)N(C)C[C@@H](O)CO)c1I`, which AC50 is on record?
The AC50 was “inactive”.

For `c1ccc2c(Nc3ccncc3)nc(-c3ccoc3)nc2c1`, which AC50 is on record?
The AC50 was 1.26 µM (active).

How did the AC50 turn out when `N#C[C@H](Cc1ccc(O)cc1)c1ccc(O)cc1` was run?
Its AC50 is 12.6 µM (active).

For `Nc1ccc(CCNc2ncnc3c2ncn3[C@@H]2O[C@@H](CO)[C@H](O)[C@@H]2O)cc1`, which AC50 is on record?
The AC50 was 25.1 µM (active).

Which AC50 does the source give for `O=C(NCc1ccco1)c1nc2c(nnn2Cc2cccc(Cl)c2)c(=O)[nH]1` here?
The AC50 was “inactive”.

How did the AC50 turn out when `Cc1cc(C(F)(F)F)n2nc(-c3cnn(C)c3C(F)(F)F)c(Cl)c2n1` was run?
Its AC50 is “inactive”.

Which activity, negative = inhibition does the source give for `O=[N+]([O-])c1nccn1C[C@H](O)CN1CCCCC1` here?
The activity, negative = inhibition was -20.2% [at 11.4 µM].

`N[C@]1(C(=O)O)CCc2cc(P(=O)(O)O)ccc21` was tested. Which AC50 did it give?
Its AC50 is “inactive”.

For `COC(=O)C1CCN(CC(=O)Nc2sc3c(c2C#N)CCC3)CC1`, which AC50 is on record?
Its AC50 is “inactive”.

Which AC50 does the source give for `O=C(N/C(=C/c1ccc(Br)cc1)c1nc2ccccc2[nH]1)c1ccco1` here?
The AC50 was 1.58 µM (active).

Which AC50 does the source give for `CCNc1ncc2nc(-c3ccccc3)c(=O)n(Cc3cccs3)c2n1` here?
The AC50 was 15.8 µM (active).

`COc1ccc(-n2c(=O)c(-c3cccs3)nc3cnc(Oc4ccccc4)nc32)cc1` was tested. Which AC50 did it give?
Its AC50 is “inactive”.

Which AC50 does the source give for `CCc1ccc(NC(=O)c2cc(C(C)C)on2)cc1` here?
Its AC50 is “inactive”.

With `C=C1CC[C@H](O)C/C1=C/C=C1\CCC[C@]2(C)[C@H]1CC[C@H]2[C@@H](C)/C=C\[C@@H](C)C(C)C` as the compound, how does the AC50 read?
Its AC50 is “inactive”.

Which AC50 does the source give for `COc1ccc2[nH]cc(CCNc3cc(-c4cccc(C#N)c4)ncn3)c2c1` here?
Its AC50 is 3.98 µM (active).

How did the activity, negative = inhibition turn out when `O=C(Cc1ccccc1)NC(=S)Nc1cc(C(F)(F)F)ccc1Cl` was run?
The activity, negative = inhibition was -7.93% [at 2.29 µM].

With `CC(C)OCCCN1CN(S(=O)(=O)c2cccc(Cl)c2)c2nc3ccccc3nc21` as the compound, how does the AC50 read?
The AC50 was 7.94 µM (active).

Which AC50 does the source give for `O=c1[nH]c(=O)n([C@@H]2C[C@H](O)[C@H](CO)O2)cc1I` here?
The AC50 was “inactive”.

`CC(C)(C)c1c2c(c(C(C)(C)C)c3c1OCN(Cc1ccccc1)C3)OCN(Cc1ccccc1)C2` was tested. Which activity, negative = inhibition did it give?
The activity, negative = inhibition was 5.7% [at 11.4 µM].

How did the AC50 turn out when `Cc1cnc(CNc2ncnc3ccc(-c4ccc(N(C)C)cc4)cc23)cn1` was run?
Its AC50 is 10 µM (active).

`COc1ccccc1-c1cncnc1-n1ccnc1` was tested. Which AC50 did it give?
Its AC50 is 0.251 µM (active).

`COC(=O)[C@@]1(Cc2ccc(OC)cc2)[C@H]2c3cc(C(=O)N4CCCC4)n(Cc4ccc(C(F)(F)F)nc4)c3C[C@H]2CN1C(=O)c1ccccc1` was tested. Which AC50 did it give?
Its AC50 is 3.16 µM (active).

With `CCC/C=C(\CCC)C(NC(=O)Cc1ccccc1)c1ccc(C(=O)OC)cc1` (configuration not stated) as the compound, how does the AC50 read?
The AC50 was 3.98 µM (active).

With `CC1=CC(C)(C)N(C)C(=O)N1c1ccc(Cl)cc1` as the compound, how does the activity, negative = inhibition read?
The activity, negative = inhibition was -0.338% [at 2.29 µM].

`CCC(=O)N1CCn2c1nc1ccccc12` was tested. Which AC50 did it give?
The AC50 was “inactive”.

For `O=C(O)c1cc2ccccc2c(Cc2cc3ccccc3c(C(=O)O)c2O)c1O` (tested in a mixture with another compound), which AC50 is on record?
Its AC50 is “inactive”.

For `CS(=O)(=O)N1CCC2(CCCN(C(c3ccccc3)c3ccccc3)C2)CC1`, which AC50 is on record?
Its AC50 is 3.98 µM (active).

Which AC50 does the source give for `CCn1c2ccccc2c2cc(NC(=O)C/C(C)=N/NC(=O)c3ccccc3N)ccc21` here?
Its AC50 is 7.08 µM (active).

How did the AC50 turn out when `O=C(NCCN1CCOCC1)c1nn2c(c1Cl)NC(c1ccccc1)CC2C(F)(F)F` (configuration not stated) was run?
Its AC50 is 7.08 µM (active).

With `S=C(S)NCCCn1ccnc1` as the compound, how does the AC50 read?
The AC50 was 1.58 µM (active).
